Screening results deposited in PubChem by National Center for Advancing Translational Sciences (NCATS).
DT40 TDP1 CPT – qHTS for Inhibitors of human tyrosyl-DNA phosphodiesterase 1 (TDP1): qHTS in cells in presence of CPT; chicken DT40 Tdp1-/-;hTDP1 cells + 20 nM CPT, ATP luminescence, 48 h; Potency, µM (highest dose often 46.2 µM), usual class: inhibitors; actives 12% (n = 420,000); further: nearly all actives have a fitted effect of over 55% in size
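Cell growth measured by CellTiter-Glo luminescence after a minimum 48 h, 37 C compound exposure with 20 nM CPT in Tdp1-knockout DT40 cells stably expressing hTDP1, seeded 400/well; qHTS titration format.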
HepG2 viability – qHTS for Inhibitors of TGF-b: Cytotox Counterscreen; HepG2 CAGA-GFP viability, ATP luminescence, 18 h; Potency, µM (doses to about 46.1 µM), most hits filed as cytotoxic; actives 0.76% (n = 410,000)
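HepG2 CAGA-GFP cells (1000/well, DMEM with 1% FBS) received compound, then TGF-beta at 500 pg/mL final, and were incubated 18 hours at 37 degrees C. Viability was read by CellTiter-Glo luminescence. Media-only wells were set as complete cell-killing and DMSO as no toxicity.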
DT40 TDP1 no CPT – qHTS for Inhibitors of human tyrosyl-DNA phosphodiesterase 1 (TDP1): qHTS in cells in absence of CPT. Potency, µM (titrated, usually from 46.2 µM), most hits filed as inhibitors. DT40 Tdp1-/- hTDP1 cells, no CPT, ATP luminescence, 48 h. actives 15% (n = 420,000). AID 686978, 2013; further: nearly all actives have a fitted effect of over 55% in size
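DT40 Tdp1-/-;hTDP1 cells, no CPT (DMSO vehicle only), 400 cells/well; compounds pin-transferred; ≥48 hr, 37 °C; CellTiter-Glo 30 min RT dark, luminescence read.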
ASM inhibitor – Inhibitors of Secretory Acid Sphingomyelinase (S-ASM): qHTS. Potency, µM (titrated, usually from 57.5 µM), most hits filed as inhibitors. Sphingomyelin phosphodiesterase (Homo sapiens), P17405. actives 0.006% (n = 340,000). placental ASM, HMU-PC fluorogenic substrate, 60 min
Target sequence (P17405 47-631 limits assumed): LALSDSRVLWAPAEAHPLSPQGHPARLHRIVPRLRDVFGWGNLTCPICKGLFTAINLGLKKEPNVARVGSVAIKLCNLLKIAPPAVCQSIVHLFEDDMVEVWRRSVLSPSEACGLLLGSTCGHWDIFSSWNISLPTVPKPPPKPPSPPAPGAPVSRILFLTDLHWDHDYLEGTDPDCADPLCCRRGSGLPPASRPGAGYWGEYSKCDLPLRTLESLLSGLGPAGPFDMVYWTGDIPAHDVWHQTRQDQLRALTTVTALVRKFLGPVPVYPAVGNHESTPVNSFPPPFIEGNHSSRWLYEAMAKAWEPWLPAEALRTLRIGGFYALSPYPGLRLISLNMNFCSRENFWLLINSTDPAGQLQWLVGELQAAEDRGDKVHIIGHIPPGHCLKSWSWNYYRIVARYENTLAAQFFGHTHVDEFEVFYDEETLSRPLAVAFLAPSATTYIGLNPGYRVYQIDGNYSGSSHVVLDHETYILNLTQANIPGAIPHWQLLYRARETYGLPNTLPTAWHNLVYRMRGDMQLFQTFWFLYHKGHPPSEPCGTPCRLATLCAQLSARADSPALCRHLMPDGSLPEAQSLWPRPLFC
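Fluorescence read-out (Ex 386 nm, Em 447 nm) after stopping the reaction at pH 10. Enzyme: ASM from human placenta; substrate HMU-PC0, 9 uM final; 60 min, 37 °C. Compound preincubation 10 min, ambient temperature.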
IL1B secr inh – qHTS for Inhibitors of Inflammasome Signaling: IL-1-beta AlphaLISA Primary Screen; THP-1 LPS/ATP IL-1B secretion, AlphaLISA, 16 h; stronger effect = lower value; activity change, % at 57.5 µM; actives 4.7% (n = 360,000); in the data active means activity change below about -50%; inconclusive means mostly about -30% to -49%
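Secreted IL-1B measured by AlphaLISA bead assay after 16 h compound exposure of THP-1 cells; compounds (final up to 57.5 uM) added 1 h before LPS (250 ng/mL) and ATP (1.25 mM) stimulation; lower signal means less secretion.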
TGFb SMAD3 inh – qHTS for Inhibitors of TGF-b; HepG2 CAGA-GFP TGF-b/SMAD3 reporter, GFP fluorescence, 18 h; TGF-beta stimulated, 500 pg/mL final; Potency, µM (doses to about 46.1 µM), actives largely listed as inhibitors; actives 1.2% (n = 410,000); AID 588855, 2011; further: nearly all actives have a fitted effect of over 65% in size
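Smad-responsive CAGA-GFP expression was quantified in HEPG2 cells exposed to compounds and 500 pg/mL final TGF-beta for 18 h at 37 degrees C; unstimulated wells defined full inhibition.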
Numbers stand for hits; - = inactive; ? = inconclusive; . = not tested or not shown; ! = not confirmed by another sample; [ ] = remark or other dose. In the library only some 19% were active in any assay of this set; here they are far more common. Unless noted, the call rests on the fitted dose curve; in most records, active means well fitted curve in the direction sought with a large enough effect; inconclusive means small, poorly fitted or top-dose-only effect, or another doubt; inactive means no such curve, though single readings can be large; an effect the other way counts as inactive or inconclusive.

SMILES | DT40 TDP1 CPT | HepG2 viability | DT40 TDP1 no CPT | ASM inhibitor | IL1B secr inh | TGFb SMAD3 inh
COc1ccc(-c2cc(C(=O)Nc3nc4ccccc4s3)c3ccccc3n2)cc1OC | 15µM | - | ? | - | - | -
COc1cc(CN2CCCC(N3CCN(c4ccccc4C)CC3)C2)ccc1O (stereo unspecified) | 13µM | - | ? | - | - | -
COCCNc1nnc(SCC(=O)c2cc(C)n(C3CC3)c2C)s1 | - | - | - | . | - | -
COc1ccc(S(=O)(=O)N(CC(=O)NCCSc2ccccc2)c2ccc(Cl)cc2)cc1 | 16µM | - | 12µM | . | . | -
CCCSc1nc2c([nH]c3ccccc32)c(=O)n1C | ? | - | ? | . | . | -
CCOC(=O)C1C(=O)CC(C)(O)C(C(=O)OCC)C1c1ccc([N+](=O)[O-])cc1 (stereo unspecified) | - | - | - | - | - | -
CCOC(=O)CC1(C)c2nc(NC(C)=O)sc2Cc2sc(NC(C)=O)nc21 | - | - | - | . | - | -
COc1ccc(Oc2c(C)oc3c(CN4CCOCC4)c(O)ccc3c2=O)cc1 | - | - | - | - | - | -
CN(CC(=O)Nc1cccc(F)c1)C(=O)c1cn(-c2ccccc2)nc1-c1ccc(Cl)cc1 | ? | - | ? | - | -59.9 | ?
COc1cc(OC)c(/C=C/c2cc3ccccc3c[n+]2C)c(OC)c1 | 0.501µM | - | 1µM | . | . | 7.94µM
CC1(C)Cc2c(sc3c2c(=N)n(Cc2ccco2)c(=O)n3CC(=O)Nc2cccc(Cl)c2)CO1 | ? | - | 20.6µM | - | ? | -
COC(=O)c1sc2cccc(F)c2c1S(=O)(=O)N1CCN(c2cccc(C)c2)C(C)C1 (stereo unspecified) | ? | - | ? | . | . | -
Cc1cccc(C(=O)NNC(=O)c2c(-c3ccccc3Cl)noc2C)c1O | ? | - | 29.1µM | - | - | -
COc1cc(NC(=S)NC(=O)c2ccc(C)cc2C)ccc1NC(=O)c1cccs1 | ? | - | ? | - | - | -
COc1ccccc1Nc1nc(C2(C)CCC(=O)O2)cs1 (stereo unspecified) | - | - | - | - | - | -
O=c1[nH]cnc2c1ncn2C1CCC(CO)O1 (stereo unspecified) | 13µM | - | ? | . | - | -
Cc1ccc(-c2cc(C(=O)N3CCN(S(=O)(=O)c4ccc(Br)cc4)CC3)[nH]n2)cc1C | 9.2µM | - | 8.2µM | . | . | ?
Cc1cc(C)cc(-n2ncc3c2CCCC3NC(=O)c2ccccc2N2CCOCC2)c1 (stereo unspecified) | ? | - | 16µM | - | - | ?
COCC(C)NCc1cc2ccc(OC)cc2nc1N1CCN(c2ccc(F)cc2)CC1 (stereo unspecified) | -[9.04 µM] | . | 13µM | . | . | .
COC(=O)N/N=C/c1cn(Cc2c(Cl)cccc2Cl)c2ccccc12 | - | - | ? | - | - | ?
CCOC(=O)CSc1nc(C)c(C(C)=O)cc1C(N)=O | - | - | - | - | -57 | -
CC(C)c1ccc(NC2CCCN(C(=O)CN3C(=O)CSC3=O)C2)cc1 (stereo unspecified) | - | - | - | - | - | -
CCOC(=O)c1ccc(NC(=O)c2sc3nc4n(c(=O)c3c2C)CCC4)cc1 | 16µM! | - | 18µM | - | -52 | -
CC1CCCC/C1=N\NC(=S)Nc1ccccc1 (stereo unspecified) | - | - | - | - | - | -
CC(=O)c1ccc(-c2cnc3c(NC=O)cc(-c4cnn(C)c4)cn23)cc1 | 18µM | - | 23µM | . | ? | ?
CCOC(=O)N1CCN(C(=O)CCCn2nc(C)c3sc4ccccc4c3c2=O)CC1 | ? | - | 26µM | - | ? | -
